Experimental data taken from PubChem BioAssay AID602433 (Southern Research Specialized Biocontainment Screening …, 2012).
Potency and affinity values are given separately. Results filed as inconclusive are left out. Activity calls are given as the source filed them. No rule for the calls is given here.

Experiment: THP-1 cell cytotoxicity, cytotoxicity control, set 6 (AID 602433)
Settings: THP-1 cell viability, cytotoxicity CC50; series mostly up to 100 µM; viability: at the top concentration

Structure (SMILES)	viability
O=C(c1ccc(CNc2c(N3CCCC3)c(=O)c2=O)cc1)N1CCN(c2ccccc2)CC1	99.7% (inactive)
O=C(c1ccc(CNc2c(N3CCCC3)c(=O)c2=O)cc1)N1CCC(c2ccccc2)CC1	99.5% (inactive)
O=C(c1ccc(CNc2c(N3CCOCC3)c(=O)c2=O)cc1)N1CCN(c2ccccc2)CC1	92.5% (inactive)
CC(C)CCNC(=O)CSc1nc2c(c(=O)[nH]1)CCCCC2	96% (inactive)
O=C(CSc1nc2c(c(=O)[nH]1)CCCC2)NC1CCCCC1	94.3% (inactive)
O=C(CSc1nc2c(c(=O)[nH]1)CCC2)NC1CCCCC1	98.8% (inactive)
COC(=O)C(Cc1ccccc1)NC(=O)CSc1nc2ccccc2c(=O)[nH]1 (stereo not drawn)	81.6% (inactive)
O=C(NCc1ccc(C(=O)N2CCN(c3ccccc3)CC2)cc1)NC1CCCCC1	82.6% (inactive)
